LAP4 TOR yeast – alters LAP4-GFP fluorescence in TOR pathway yeast screen. S. cerevisiae LAP4-GFP multiplex, flow cytometry GFP, 3 h; median GFP as percent of DMSO wells. GFP response vs DMSO, % at 10 µM. 320,000 tested, 0.34% active;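 active means GFP response vs DMSO above a set limit, about the screen mean plus 3 SD, cut at about 150% in these data; inconclusive means under 70 cell events counted for the yeast strain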
RPL19A-GFP yeast – modulators of TOR pathway RPL19A-GFP in S. cerevisiae. S. cerevisiae RPL19A-GFP strain, flow cytometry, 3 h; hits give low values. percent response vs DMSO, % at 10 µM. AID 2025. 330,000 tested, 0.3% active;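 active means percent response vs DMSO below 50%; inconclusive means fewer than 70 events counted for the yeast strain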;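 further: median channel GFP fluorescence of the barcoded RPL19A-GFP strain; ratio of sample median GFP to plate DMSO average so 100% = DMSO; lower means less RPL19A-GFP as with rapamycin TOR inhibition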
AGP1-GFP MLPCN – alters AGP1-GFP fluorescence in TOR pathway yeast screen; S. cerevisiae AGP1-GFP multiplex flow cytometry, 3 h; GFP as percent of DMSO wells; GFP response vs DMSO, % at 10 µM; 320,000 tested, 0.02% active;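 active means GFP response relative to DMSO above a set limit, near screen average plus 3 SD, cut at about 150% in these data; inconclusive means fewer than 70 cells counted for the yeast strain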;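 further: median GFP channel fluorescence of the gated AGP1 strain per well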
CIT2-GFP yeast – alters CIT2-GFP fluorescence in TOR pathway yeast screen. S. cerevisiae CIT2-GFP strain, flow cytometry, 3 h; 100 means same as DMSO wells. GFP response vs DMSO, % at 10 µM. 320,000 tested, 0.065% active;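 active means GFP response relative to DMSO above a set limit, near the screen mean plus 3 SD, cut at about 150% in these data; inconclusive means Fewer than 70 cells measured for a yeast strain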;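 further: ratio of well median GFP fluorescence to mean of DMSO wells on the plate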
MEP2-GFP yeast – yeast TOR pathway MEP2-GFP modulation | S. cerevisiae MEP2-GFP strain, flow cytometry GFP, 3 h; 100% = DMSO control level | GFP response vs DMSO, % at 10 µM | 330,000 tested, 0.51% active | AID 2016;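 active means GFP response versus DMSO above a set limit, roughly screen mean plus 3 SD, cut at about 180% in these data; inconclusive means fewer than 70 cells counted for a yeast strain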;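 further: median GFP fluorescence of the barcode-gated MEP2-GFP cells per well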
* = called active by the depositor; i = inactive; ? = inconclusive; . = not tested or not shown; + = active, no number; [ ] = remark or other dose. Sampled rows, rich in hits. Any-hit rate of the full collection: about 0.93%.

SMILES	LAP4 TOR yeast	RPL19A-GFP yeast	AGP1-GFP MLPCN	CIT2-GFP yeast	MEP2-GFP yeast
CCN(CC)CCCN(Cc1cc2cc(OC)c(OC)cc2[nH]c1=O)C(=O)Nc1ccccc1	109.3	100.5	98.9	103.9	103.6
COCCCNC(=O)Cn1cnc2sc(C)c(S(=O)(=O)N3CCN(c4ncccn4)CC3)c2c1=O	106.0	101.3	97.0	115.7	107.6
CCCCCCc1cc2cc(-c3nnc(-c4ccccc4O)o3)c(=O)oc2cc1O	93.4	48.1*[may fluoresce violet]	24.8	?	179.6*[may fluoresce violet]
CC(=O)Oc1ccc2c(=O)oc(-c3ccccc3C)nc2c1	87.8	101.0	80.6	95.8	104.4
CCc1nnc(NC(=O)CSc2nnc(C3CCCCC3)n2-c2cccc(Cl)c2)s1	343.4*	48.5*	198.4*	199.1*	+
NC(=O)C1=C[C@H](C2CCCCC2)C[C@H](OCc2ccc(CO)cc2)O1	102.6	101.6	102.9	101.0	103.7
CC(C)N(Cc1cc2ccccc2[nH]c1=O)C(=O)c1cccc([N+](=O)[O-])c1	97.0	44.0*[may fluoresce violet]	?	?	318.7*[may fluoresce violet]
COc1cccc(C(=O)Nc2ccc(NC(C)=O)cc2)c1	91.8	91.1	89.2	93.2	97.3
CN=C1c2c(-c3ccccc3)c3cc(OC)ccc3n2CCN1C	77.6	56.8	?	?	235.7*[may fluoresce violet]
COc1ccc(C(C)=O)cc1COC(=O)c1ccc2c(c1)OCO2	98.9	97.5	96.7	90.6	102.0
O=c1c2c(-c3ccc(Cl)cc3)csc2ncn1/N=C/c1cccc([N+](=O)[O-])c1O	201.2*	71.2	145.1	146.7	575.3*
Cc1occc1-c1nnc(-c2cc([N+](=O)[O-])cc([N+](=O)[O-])c2)o1	171.5*	79.1	90.4	69.9	99.3
C=CCOc1ccc(/C=C/C(=O)OCC(=O)NCCCc2ccccc2)cc1	100.5	96.8	103.0	95.4	113.5
CCn1c(=O)c(C(=O)Nn2c(C)nc3ccccc3c2=O)c(O)c2ccccc21	96.4	52.3	75.4	122.5	100.9
CCc1ccc2nc3nc(C)cc(C)c3c(N)c2c1	80.3	32.1*[may fluoresce violet]	?	?	384.5*[may fluoresce violet]
O=[N+]([O-])c1ccc(O)c(NC(=S)Nc2ccccc2)c1	77.6	89.8	21.5	?	312.6*[may fluoresce violet]
O=C1c2ccsc2SCCN1Cc1ccc(Cl)cc1	174.7*	93.5	97.3	72.2	94.3
COc1ccc(-c2noc(CN(C)C(=O)c3ccoc3C)n2)cc1OC	95.4	96.5	95.3	98.8	97.6
COc1ccc(OCc2nnc(SCC(=O)N3CCCc4ccccc43)n2-c2ccc(C)cc2)cc1	95.9	65.8	21.2	?	213.9*[may fluoresce violet]
CC(NC(=O)CSc1nc2ccccc2n1CCC#N)c1ccc(F)cc1 (stereo unspecified)	99.1	99.1	97.3	99.2	97.9
O=C1c2ccccc2C2=Nc3ccccc3SC(c3cccc(F)c3)C12 (stereo unspecified)	118.8	103.4	93.6	101.4	180.0*
Cc1c(C)c2ccc(OCC(=O)N(C)C)c(C)c2oc1=O	88.2	49.4*[may fluoresce violet]	?	?	481.7*[may fluoresce violet]
CS(=O)(=O)N(CC(=O)N1CCCCC1)Cc1ccccc1	98.3	100.5	102.4	102.2	100.7
CC(=O)Oc1c(C)cc(Cl)cc1C(=O)Nc1ccc([N+](=O)[O-])cc1Cl	113.3	104.3	99.9	153.2*	152.2
CCOC(=O)N1CCC(NS(=O)(=O)c2cc3c(cc2Cl)NC(=O)CO3)CC1	95.9	99.5	102.2	101.7	97.4
SMILES	LAP4 TOR yeast	RPL19A-GFP yeast	AGP1-GFP MLPCN	CIT2-GFP yeast	MEP2-GFP yeast
Cc1cc(C)cc(NC(=O)C2C3C=CC4(O3)C2C(=O)N(CCCN2CCCCC2)C4C(=O)NC2CCCCC2)c1 (stereo unspecified)	84.0	88.9	69.0	86.5	93.3
O=C(Nc1ccc(Br)cc1)C1C2C=CC3(O2)C1C(=O)N(CCN1CCOCC1)C3C(=O)NC1CCCCC1 (stereo unspecified)	88.3	56.9	25.1	?	437.9*[may fluoresce violet]
CCOC(=O)C1C(=O)NC(SCC(=O)OC)=C(C#N)C1c1ccccc1OCC (stereo unspecified)	102.3	100.7	102.0	94.1	101.5
Cc1ccc(CNS(=O)(=O)c2c(C)n(C)c(=O)n(C)c2=O)cc1	99.7	112.8	104.4	104.3	104.9
O=C(CSc1ccc(-c2ccccc2)nn1)N1CCCCC1	105.8	91.1	109.2	100.6	97.3
COc1ccc(NC(=O)CSc2nc3ccccc3c3nc4ccccc4n23)cc1	61.2	24.4*[may fluoresce violet]	?	?	123.8
CCc1ccc(CC2(O)CC(C)N(C)CC2C)cc1 (stereo unspecified)	104.2	102.5	102.1	99.8	101.6
O=C(O)c1ccc2ccc3ccccc3c2c1	139.3	91.0	103.6	110.3	205.3*
Cc1ccc(NC(=O)CNCC(c2ccccc2)N(C)C)cc1F (stereo unspecified)	99.7	107.9	98.9	103.0	109.0
Cc1cccc(Oc2nc3ccccn3c(=O)c2/C=C(\C#N)C(=O)NC2CCS(=O)(=O)C2)c1C (stereo unspecified)	101.6	105.3	101.3	110.8	105.3
N#CC1=C(N)C2=C(N3CCCCC3)CCCC2C1(C#N)C#N (stereo unspecified)	110.2	98.5	93.1	99.4	115.1
CN1CCN(C(c2ccc(Cl)cc2)c2cc(Cl)c3cccnc3c2O)CC1 (stereo unspecified)	163.8*	65.1	38.5	79.6	139.6
Cc1cc(C)nc(/N=C(\N)N2CCCCCC2)n1	116.7	102.6	100.0	106.4	175.9*
O=C1OCCN1C(=O)[C@H]1[C@H](c2ccc(F)cc2)C(c2ccc(F)cc2)=NN1c1ccc(Br)cc1	130.3	91.7	15.6	?	383.1*[may fluoresce violet]
c1ccc2oc(SCc3nc4ccccc4s3)nc2c1	154.2*	87.6	85.6	64.2	93.2
CCCn1c(=N)c(C#N)cc2c(=O)n3ccccc3nc21	80.2	72.8	15.9	?	297.8*[may fluoresce violet]
COC(=O)C1=C(C)N(CCc2ccccc2)C(=O)C1	86.5	43.7*[may fluoresce violet]	?	?	189.3*[may fluoresce violet]
CC(=O)NC(c1cc(Cl)c2cccnc2c1O)C(C)C (stereo unspecified)	99.7	95.1	95.3	90.9	84.8
O=C1c2ccsc2SCCN1Cc1ccc(F)cc1	113.6	98.8	98.7	90.0	100.5
COc1cc(OC)cc(C(=O)Nc2cccc3cccnc23)c1	98.8	102.1	92.3	99.9	102.8
Cc1c(C(=O)OC(C)CCN(C)C)oc2ccccc12 (stereo unspecified)	91.0	55.4	19.4	?	175.9*[may fluoresce violet]
CCN1CCN(C(C(=O)NC2CCCC2)c2ccc(Cl)cc2)CC1 (stereo unspecified)	81.1	96.5	85.1	79.2	73.4
COc1ccccc1NC(=O)C1CCN(S(=O)(=O)c2cccs2)CC1	+[may fluoresce green]	i	+[may fluoresce green]	+[may fluoresce green]	+[may fluoresce green]

Screens: PubChem, NMMLSC
